Bioassay records as filed in PubChem BioAssay.
Shown are actives, neighbours in structure and some others; about 10% of the full set was active somewhere.
GLA inh pH 4.5 – inhibitors of human alpha-galactosidase A at pH 4.5. activity change, negative = inhibition, % at 105 µM. purified enzyme, 4-MU-alpha-Gal fluorescence, pH 4.5. P06280. 230,000 tested, under 10 active. AID 1467;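 note: 0% = full activity with enzyme and -100% = basal without enzyme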
12-hLO inh – 12-hLO (ALOX12) enzyme inhibition; P18054; purified 12-hLO, xylenol orange hydroperoxide absorbance; Potency, µM (series often up to 57.1 µM), inactives show at the highest dose activity change, negative = inhibition, hits mostly inhibitors; 150,000 compounds, 0.12% hits; note: potency is the fitted concentration of half-maximal effect; nearly all actives have a fitted effect of over 55% in size
Target sequence (P18054 whole entry, looked up): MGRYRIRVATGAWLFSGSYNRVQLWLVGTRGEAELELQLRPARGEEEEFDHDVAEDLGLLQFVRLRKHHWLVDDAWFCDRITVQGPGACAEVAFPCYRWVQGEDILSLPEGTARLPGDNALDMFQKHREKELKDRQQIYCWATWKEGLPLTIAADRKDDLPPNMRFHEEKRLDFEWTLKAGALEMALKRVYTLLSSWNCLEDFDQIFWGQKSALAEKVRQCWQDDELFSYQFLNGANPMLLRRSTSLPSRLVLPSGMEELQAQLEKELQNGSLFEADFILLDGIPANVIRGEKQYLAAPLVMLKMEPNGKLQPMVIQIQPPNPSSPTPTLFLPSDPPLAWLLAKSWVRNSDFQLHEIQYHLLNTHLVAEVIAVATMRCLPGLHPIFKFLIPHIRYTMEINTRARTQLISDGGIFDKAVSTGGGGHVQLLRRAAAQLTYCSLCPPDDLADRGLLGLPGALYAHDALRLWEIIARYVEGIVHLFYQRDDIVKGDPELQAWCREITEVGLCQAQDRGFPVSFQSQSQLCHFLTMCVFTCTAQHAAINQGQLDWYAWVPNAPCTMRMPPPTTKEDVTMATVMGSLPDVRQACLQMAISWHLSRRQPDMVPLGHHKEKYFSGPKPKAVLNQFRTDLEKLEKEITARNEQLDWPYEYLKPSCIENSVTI
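Purified human 12hLO (150 nM final) was preincubated with compounds for 15 min at room temperature in 25 mM Hepes pH 7.0, 0.01% Triton X-100, then reacted with 40 uM arachidonic acid for 30 min. Hydroperoxide was detected with ferrous iron/xylenol orange.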
PNC assembly inh – inhibitors of perinucleolar compartment assembly | 140,000 compounds, 3.1% hits | PC3M PTB-GFP, PNC prevalence imaging, 16 h; active compounds read low | activity change (PNC), negative = inhibition, % at 10 µM;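 active = readout at or below -70, meaning at least 70% loss of cells showing the perinucleolar compartment, a nuclear body marking cancer cells; inconclusive = readout between -30 and a set limit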;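 note: plate controls were DMSO wells for no effect and camptothecin positive control wells for full effect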
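PC3M cells stably expressing PTB-GFP, 750–1000 cells/well, treated 16 h at 37 °C with compound (23 nl of library stock), in duplicate. After paraformaldehyde fixation and Hoechst stain, imaged at 20x; PNC prevalence scored by image analysis.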
aGal spleen mod – alpha-galactosidase A (human) modulation. P06280. human spleen homogenate, 4MU-alpha-Gal fluorescence, 40 min. Potency, µM (titrated, usually from 80 µM), without a hit: at the top dose activity change, negative = inhibition, actives largely listed as inhibitors. 240,000 compounds, 0.008% hits. AID 2107;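 note: potency is the fitted concentration of half-maximal effect; 0% = enzyme with vehicle and -100% = no enzyme basal signal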
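Human spleen homogenate (1 ug) as enzyme source, 4-methylumbelliferyl-alpha-D-galactopyranoside 1 mM final, citrate/phosphate pH 5.0 with 0.01% Tween-20. Compounds 40 min at 37C, NaOH/glycine stop; fluorescence Ex 365/Em 440, Hill-fit AC50.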
HPGD block – HPGD (human) dehydrogenase inhibition; P15428; purified HPGD, NADH fluorescence kinetic, PGE2 substrate; Potency, µM, for the others: at the highest dose activity change, negative = inhibition, actives largely listed as inhibitors; 150,000 compounds, 4.3% hits; AID 894; active = well fitted inhibition curve with a large enough effect, not every such curve was filed as active; inconclusive = small, poorly fitted or top-dose-only effect, or another doubt; inactive = no such curve, though single readings can be large or run the other way; note: potency is the fitted concentration of half-maximal effect
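NADH formation kinetics: reaction with 30 uM PGE2 and 1 mM NAD+ (final), 20 nM enzyme, Tris-HCl pH 8 with Tween 20, after 15 min compound preincubation at room temperature. Fluorescence change, last versus first of five reads.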
ALDH1A1 block – blocks purified human ALDH1A1 activity; P00352; Purified ALDH1A1, NADH fluorescence, propionaldehyde substrate; Potency, µM (series often up to 75.3 µM), for inactives: top-dose activity, negative = inhibition, most hits filed as inhibitors; 220,000 compounds, 7.3% hits; active = well fitted inhibition curve with a large enough effect, not every such curve was filed as active; inconclusive = small, poorly fitted or top-dose-only effect, or another doubt; inactive = no such curve, though single readings can be large or run the other way;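 note: potency is the fitted concentration of half-maximal effect; plate controls were no enzyme wells and a reference inhibitor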
* = called active by the depositor; ? = inconclusive; . = not tested or not shown; [ ] = another dose, or the depositor's remark. Unless noted, calls come from the whole dose curve; as a rule, active = well fitted curve in the direction sought with a large enough effect; inconclusive = small, poorly fitted or top-dose-only effect, or another doubt; inactive = no such curve, though single readings can be large; an effect the other way counts as inactive or inconclusive. Unless noted, % is set by controls: 0 for no effect and ±100 for the full control effect.

SMILES	GLA inh pH 4.5	12-hLO inh	PNC assembly inh	aGal spleen mod	HPGD block	ALDH1A1 block
O=C(CCNS(=O)(=O)c1ccc(Cl)cc1)NCc1cccs1	4	.	.	-11%	.	-4%
CC(NC(=O)c1ccc(C23CC4CC(CC(C4)C2)C3)cc1)C(=O)O (stereo not drawn)	-1	.	.	-10%	.	-6%
COc1ccc(OC)c(-c2ccc(C(=O)O)o2)c1	-7	-1%[0.00818 µM]	.	17%[119 µM]	?	?
CN(C)N1C(N)=C(C#N)C(c2cccs2)C2=C1CCCC2=O (stereo not drawn)	5	.	.	1%	.	?
c1ccc(Nc2scc(-c3ccccc3)[n+]2Cc2ccco2)cc1	-3	.	.	-1%	.	10µM*
CN1CCN(c2ncc3nc(-c4cc(F)cc(F)c4)c(=O)n(CCC#N)c3n2)CC1	.	.	.	16%	.	?
COc1ccc(N2CCN(C(=O)c3ccc(NS(=O)(=O)c4ccccc4)cc3)CC2)cc1	-13	4%	-16	-13%	-29%	-9%
Cc1cc(C)nc(NC(=O)c2c(-c3ccccc3Cl)noc2C)c1	-2	0%	10	-9%	-6%	?
Cc1ccc(NC(=O)c2cc(N3C(=O)C4CCCCC4C3=O)ccc2N2CCOCC2)cc1 (stereo not drawn)	2	.	.	0%	.	22µM*
COc1ccc(C(=O)N2CCC[C@@]3(CCN(Cc4nccs4)C3)C2)cc1	.	-1%	.	6%	-24%	8.9µM*
COCCn1c(C)cc(C(=O)COc2cccnc2[N+](=O)[O-])c1C	2	.	.	-15%	.	5.6µM*
CCCCCn1c(SCc2cccc(C)c2)nc2c1c(=O)[nH]c(=O)n2C	-5	.	.	10%	.	.
O=C(c1cc2ccccc2c(=O)o1)N1CCCCCC1	7	15%	3	7%	18µM*	?
NC(=O)COC(=O)c1ccc2c(c1)S(=O)(=O)N=C1CCCCCN12	3	0%	-1	7%	-7%	8.9µM*
O=C(NCCC1=CCCCC1)C1CCN(S(=O)(=O)N2CCCC2)CC1	3	.	.	-1%	.	?
CNc1ccnc(-c2ccccc2C)n1	.	.	.	5%	.	-5%
COc1ccc(OC)c(S(=O)(=O)N2CCN(c3c(C)cccc3C)CC2)c1	3	-11%	0	0%	-5%	14µM*
COC(=O)c1sccc1N/N=C/c1cccc(OC)c1O	10	3%	-116*	3%	-22%	3%
Cc1ccc(NC(=O)c2ccccc2F)nc1	17	-1%	?	?	-13%	?
CCC(CCC(C)C1CCC2C3CC=C4CC(OC(C)=O)CC[C@@]4(C)C3CC[C@@]12C)C(C)C (stereo partly drawn)	3	-2%	.	-14%	-11%	13%
Cc1ccc(CNC(=O)CS(=O)Cc2nc(-c3cccs3)oc2C)cc1 (stereo not drawn)	-5	-8%	-18	0%	28µM*	?
Cc1cccc(NC(=O)CN2C(=O)S/C(=C\c3ccccn3)C2=O)c1	2	.	.	-4%	.	4%
CCCCCNC(=O)c1c[nH]c2ccc(S(=O)(=O)N3CCC4(CC3)OCCO4)cc2c1=O	-3	-1%	-113*	-5%	?	-14%
Cc1cc2n(n1)SC(Nc1ccc(F)cc1)N2 (stereo not drawn)	7	-28%	37	1%	-13%	28µM*
Cc1ccc(-n2nnnc2-c2nc3ccccc3s2)cc1	-2	2%	-134*	12%	-29%	0%
SMILES	GLA inh pH 4.5	12-hLO inh	PNC assembly inh	aGal spleen mod	HPGD block	ALDH1A1 block
CN1/C(=C\C(=O)c2cccc(S(=O)(=O)N3CCCCC3)c2)C(C)(C)c2ccccc21	-9	-1%	-88*	0%	-30%	?
O=C(c1ccc(CNS(=O)(=O)c2cccc(C(F)(F)F)c2)cc1)N1CCOCC1	-3	-1%	23	12%	14µM*	?
Cc1ccc(NC(=O)CNc2ccc(OC(C)C)cc2)cc1	11	-21%	16	7%	-8%	7.1µM*
CCOC(=O)c1nnn(-c2ccc([N+](=O)[O-])cc2[N+](=O)[O-])c1C	1	.	.	-3%	.	?
CCCCCCCCc1nc(=S)[nH][nH]1	2	-23%	-6	-5%	16µM*	13µM*
CC(C)(C)c1ccc(CCC2OCC(C[N+]3(C)CCOCC3)O2)cc1 (stereo not drawn)	0	.	.	-7%	.	.
COC(=O)c1c(-c2ccc(F)cc2)noc1N	1	0%	-89*	3%	-2%	1%
COc1ccccc1CNC(=O)Cn1cccc1	5	-4%	?	-3%	16µM*	5%
CC(C)Oc1ccc(C(=O)NCc2cccs2)cc1	-3	2%	18	-3%	?	3%
CCn1nc(C(=O)Nc2ccc(S(=O)(=O)Nc3nccs3)cc2)c2ccccc2c1=O	-1	3%	22	-16%	-21%	28µM*
O=C(CSc1nnc(-c2ccc(Cl)cc2)n1Cc1ccco1)c1cccs1	-8	-4%	?	-6%	-8%	?
Cc1ccccc1-n1c(N)c(C(=O)Nc2ccc(F)cc2)sc1=S	-5	.	.	2%	.	20µM*
